Inconclusive results are not listed. Values without a mark were called inactive. Calls of active or inactive are those of the source. Calls come from the whole dose curve; as a rule, active = well fitted inhibition curve with a large enough effect; inconclusive = small, poorly fitted or top-dose-only effect; inactive = flat fitted curve, though single readings scatter.
biological target: Calcium and integrin-binding protein 1 (Homo sapiens) (UniProt Q99828); experiment: Primary qHTS for Identification of Calcium Integrin Binding Protein 1 (CIB1) Competitor (AID 1508620); conditions: CIB1-GST / FITC-alphaIIb peptide fluorescence polarization; series mostly up to 57.7 µM; activity change, negative = inhibition: at the top concentration;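 note: GST tagged CIB1 binding a fluorescein labelled alphaIIb integrin peptide tracer; top concentration of the series differs between compounds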
Outline: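 CIB1-GST (1 uM final) and compound incubated 15 min at room temperature before adding FITC-alphaIIb peptide tracer (100 nM final). Competition for binding read by fluorescence polarization (ex 480, em 540) after another 15 min at room temperature.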
% is set by controls: 0 for no effect and ±100 for the full control effect.

Calcium and integrin-binding protein 1 (Homo sapiens), sequence (Q99828 whole entry, looked up): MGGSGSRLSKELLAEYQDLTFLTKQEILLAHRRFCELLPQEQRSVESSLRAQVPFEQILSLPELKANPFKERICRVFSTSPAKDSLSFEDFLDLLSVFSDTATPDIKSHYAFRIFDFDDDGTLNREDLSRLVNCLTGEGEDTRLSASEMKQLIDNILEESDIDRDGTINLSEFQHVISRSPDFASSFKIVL

Compound | Potency | activity change, negative = inhibition
CCN[C@@H]1C[C@H](N)[C@@H](O[C@H]2OC(CN)=CC[C@H]2N)[C@H](O)[C@H]1O[C@H]1OC[C@](C)(O)[C@H](NC)[C@H]1O | inactive | 
CC1CCC2(O1)C(C)(C)CC(O[C@@H]1O[C@H](CO[C@@H]3OC[C@](O)(CO)[C@H]3O)[C@@H](O)[C@H](O)[C@H]1O)CC2(C)O (some centres not stated) |  | -1.07%
CN(C)C/C=C/C(=O)Nc1ccc(C(=O)Nc2cccc(Nc3ncc(Cl)c(-c4c[nH]c5ccccc45)n3)c2)cc1 | inactive | 
C[C@@H]1C[C@H](O[C@@H]2O[C@H](CO[C@@H]3OC[C@](O)(CO)[C@H]3O)[C@@H](O)[C@H](O)[C@H]2O)CC(C)(C)[C@H]1/C=C/[C@@H](C)O |  | -0.584%
O=C1N(CC2CCCCN2)CCN1c1ccccc1 (configuration not stated) |  | 3.76% [at 114 µM]
CC(C)CNC(=O)/C=C/CCCCc1ccc2c(c1)OCO2 |  | 4.28%
CC1(C)CCCC2(C)C1C(O)C=C(CO)C2(O)C(=O)O (configuration not stated) |  | 3.29% [at 114 µM]
C=C(C(=O)O)C1CCC(C)C2CCC(=O)OC2(C)C1 (configuration not stated) |  | -12.8% [at 114 µM]
CON(C)C(=O)N1N=C(c2cc(F)ccc2F)S[C@@]1(CCCN)c1ccccc1 | inactive | 
COc1ccc(/C=C/C(=O)O[C@H]2[C@@H]3C=CO[C@@H](O[C@@H]4O[C@H](CO)[C@@H](O)[C@H](O)[C@H]4O)[C@@H]3[C@@]3(CO)O[C@@H]23)cc1O |  | -0.887%
NC1CCC(N[C@@H]2C[C@H]2c2ccccc2)CC1 (some centres not stated) | inactive | 
C=C[C@@]1(C)CC(=O)C2[C@](C)(O1)[C@@H](OC(C)=O)[C@@H](O)[C@H]1C(C)(C)CCC[C@]21C (some centres not stated) |  | 1.14% [at 30.2 µM]
COc1ccc(C(OC2OC(CO)C(O)C(O)C2O)C(C)O)cc1 (configuration not stated) |  | -3.42%
CC1=CCC2C(C)(CO)CCCC2(C)C1CC12OC1C(O)C(CO)=CC2O (configuration not stated) |  | 3.87%
CC(C)=CCC[C@](C)(O[C@@H]1O[C@H](CO[C@@H]2OC[C@@H](O)[C@H](O)[C@H]2O)[C@@H](O)[C@H](O)[C@H]1O)[C@H]1CC[C@]2(C)[C@@H]1[C@H](O)C[C@@H]1[C@@]3(C)CC[C@H](O[C@@H]4O[C@H](CO)[C@@H](O)[C@H](O)[C@H]4O[C@@H]4O[C@H](CO)[C@@H](O)[C@H](O)[C@H]4O)C(C)(C)[C@@H]3CC[C@]12C |  | -1.61%
c1ccc(C(OC2CCN(CCCc3nn[nH]n3)CC2)c2ccccc2)cc1 |  | -6.05% [at 114 µM]
CNC(=O)[C@H]1O[C@@H](n2cnc3c(NCc4ccc(N)c(I)c4)ncnc32)[C@H](O)[C@@H]1O |  | -2.33% [at 30.2 µM]
COc1cc(C(C)=O)ccc1O[C@@H]1O[C@H](CO[C@@H]2O[C@@H](C)[C@H](O)[C@@H](O)[C@H]2O)[C@@H](O)[C@H](O)[C@H]1O |  | 2.59%
CCc1nc(C(N)=O)c(Nc2ccc(N3CCC(N4CCN(C)CC4)CC3)c(OC)c2)nc1NC1CCOCC1 | inactive | 
C/C=C(\C)C(=O)O[C@H]1[C@H](O)[C@]2(COC(C)=O)[C@H](O)C[C@]3(C)C(=CCC4[C@@]5(C)CC[C@H](O[C@@H]6O[C@H](C(=O)O)[C@@H](O[C@@H]7O[C@H](CO)[C@@H](O)[C@H](O)[C@H]7O)[C@H](O)[C@H]6O[C@@H]6O[C@H](CO)[C@@H](O)[C@H](O)[C@H]6O)[C@](C)(CO)C5CC[C@]43C)[C@@H]2CC1(C)C (some centres not stated) |  | 1.85% [at 30.2 µM]
C=CC(C)(O)CC/C=C(\C)C(=O)OCC1OC(OC2CCC3(C)C(CCC4(C)C3CC=C3C5CC(C)(C)C(O)CC5(C(=O)O)CCC34C)C2(C)C)C(O)C(OC2OC(CO)C(O)C(OC3OC(CO)C(O)C(OC4OC(COC5OC(CO)C(O)C(O)C5O)C(O)C(O)C4O)C3O)C2O)C1O (configuration not stated) |  | 0.919% [at 12.4 µM]
C/C1=C\C[C@H](O[C@@H]2O[C@H](CO)[C@@H](O)[C@H](O)[C@H]2O)/C(C)=C/[C@H]2OC(=O)[C@H](C)[C@@H]2CC1 |  | -2.97%
CCOC(=O)Nc1nc2ccccc2[nH]1 |  | 0.856% [at 114 µM]
CC1CCC2C(C)(C)C(O)CCC2(C)C12Cc1c(O)cc3c(c1O2)CN=C3N (configuration not stated) |  | 4.39%
C=CCc1ccc(O[C@@H]2O[C@H](CO[C@@H]3O[C@H](CO)[C@@H](O)[C@H](O)[C@H]3O)[C@@H](O)[C@H](O)[C@H]2O)c(O)c1 |  | 1.33%
O=C(O)C[C@H]1CCC(=O)[C@@H]1C/C=C\CCOC1OC(CO)C(O)C(O)C1O (some centres not stated) |  | -3.58%
C[C@@H]1O[C@@H](O[C@H]2[C@H](O[C@H]3[C@H](O[C@H]4CC[C@@]5(C=O)C(CC[C@]6(C)C5CC=C5C7CC(C)(C)C[C@@H](O)[C@]7(C)CC[C@]56C)C4(C)C)O[C@H](C(=O)O)[C@@H](O)[C@@H]3O)OC[C@@H](O)[C@@H]2O)[C@H](O)[C@H](O)[C@H]1O (some centres not stated) |  | -3.09% [at 30.2 µM]
